Abs 340nm = compound absorbs light at 340 nm; compound absorbance at 340 nm, fold over control; AID 708; fold change at 10 µM; 65,000 tested, under 10 active;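 active means at 10 µM dose, initial 340 nm absorbance at least 2 fold that of control wells; inactive means change under 2 fold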;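 further: initial absorbance extrapolated from kinetic A340 decline of NADH oxidation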
MK inhibit = blocks S. pneumoniae mevalonate kinase. inhibition, % at 10 µM. 65,000 compounds, 0.48% hits. purified MK, PK/LDH-coupled NADH absorbance 340 nm;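 active means ranked among the strongest by inhibition in the single 10 µM screen, a fixed top-ranked set picked for dose follow-up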
Spn PMK inh = inhibitors of Streptococcus pneumoniae phosphomevalonate kinase; purified PMK, PK/LDH-coupled NADH absorbance 340 nm; inhibition, % at 10 µM; 65,000 compounds, 0.49% hits; AID 539;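 active means top-ranked compounds by inhibition in the single 10 µM screen, taking a fixed number of the strongest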
Autofluor 339 = intrinsic fluorescence of library compounds, ex339/em460 – biochemical, MLSMR library, data from DPM-DC assay, artefact control, profiling panel; fluorescence fold increase at 10 µM; compound autofluorescence, ex339/em460 nm, NADH buffer; hits give high values; 1 = no-compound wells, NADH background; 65,000 compounds, 5.5% hits;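 active means at 10 µM, mean starting fluorescence two-fold or more over control wells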;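 further: signal is the first read of a kinetic run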
DPM-DC inhibit = S. pneumoniae DPM-DC inhibition. purified DPM-DC, PK/LDH coupled NADH fluorescence. calls only at 10 µM. 65,000 compounds, 0.49% hits. AID 556;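 active means the 320 compounds with the highest percent inhibition in the single-dose primary screen, excluding strongly autofluorescent ones, cut at about 32% in these data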;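 further: kinetic rate of NADH fluorescence loss reporting ADP formed by the decarboxylase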
NADH coupling = inhibitors of enzymes used to reach an NAD/NADH endpoint; coupled PK/LDH NADH assays, four targets; IC50, µM (top dose mostly 10 µM); 65,000 compounds, 0.02% hits;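 active means single-dose screening hits from any of four coupled enzyme assays that gave an IC50 when retested across doses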;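 further: the DPM-DC format reads NADH fluorescence rather than 340 nm absorbance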
Hits are given with their value; 0 = inactive; - = no result shown; + = active, no number. The list is not random: actives were taken first. Their share in the collection is about 6.5%.

SMILES	Abs 340nm	MK inhibit	Spn PMK inh	Autofluor 339	DPM-DC inhibit	NADH coupling
CN1CCN(c2cc3c(c4c2[nH]c2ccccc24)C(=O)CC(C)(C)C3)CC1	0	0	0	2.09	-	0
Cn1c(C(=O)N2CCCc3ccccc32)cc2c(=O)n3ccccc3nc21	0	0	0	2.6	0	0
CCCc1cc(=O)oc2c(CN3CCCC3)c(O)ccc12	0	0	0	2.3	-	0
Cc1cccc(C(=O)Nc2ccccc2C(=O)OCc2c(C)noc2C)c1	0	42	0	0	0	0
O=C(NC1CCCCC1)N(CCN1CCOCC1)Cc1cc2cc3c(cc2[nH]c1=O)OCCO3	0	0	0	4.38	-	0
CCOC(=O)c1c(NC(=O)c2cccs2)sc2c1CCN(C(=O)OCC)C2	0	0	0	2.03	-	0
O=c1cc(NCc2ccco2)c2ccccc2o1	0	0	0	0	0	0
CCOC(=O)c1c(NC(=O)c2nn(CC)cc2Br)sc(C)c1C	0	0	0	3.5	-	0
COc1ccc(-c2cc(C(F)(F)F)nc(NC3CCCC3)n2)cc1OC	0	0	0	0	0	0
Cc1cc(N2CCCCCC2)nc(-c2ccccc2O)n1	0	0	0	3.8	-	0
CCn1c(-c2ccc(N(C)C)cc2)nc2ccccc21	0	0	0	3.9	-	0
CCNC(=O)c1cc2c(=O)n3cccc(C)c3nc2n(Cc2ccc(C)cc2)c1=N	0	0	0	3.8	-	0
CCCC(=O)Nc1nn(C)c2nc3c(C)cccc3cc12	0	0	0	0	0	0
CCOC(=O)N1CCN(C(=O)COc2ccc3c(c2)C(=O)CC2(CCN(C(C)=O)CC2)O3)CC1	0	0	0	5.05	-	0
COCCN1C=C(C(=O)OC)C(c2ccc(OC)c(OC)c2)C(C(=O)OC)=C1	0	0	0	2.2	-	0
CC1Cc2cc(C3(O)C(=O)c4ccccc4C3=O)ccc2N1 (stereo not drawn)	0	0	0	0	0	0
C=CCn1c(COc2ccccc2)nnc1SCC(=O)O	0	0	0	0	0	0
COc1ccc(NC(=O)c2ccccc2NC(=O)C2CCCO2)cc1 (stereo not drawn)	0	0	0	0	0	0
O=C(CSc1nnc2scc(-c3ccccc3)n12)N1CCN(Cc2ccccc2)CC1	0	0	0	0	0	0
COc1cc2c(cc1OC)CN(C(=O)c1ccccc1C(=O)O)CC2	0	0	0	0	0	0
CCC12CN(C(=O)c3ccc(OC)cc3)CC(CC)(CN(C(=O)c3ccc(OC)cc3)C1)C2=O	0	-	0	0	0	0
COc1ccc2[nH]c(=O)c(CN(Cc3nnnn3Cc3ccc(F)cc3)CC3CCCO3)cc2c1 (stereo not drawn)	0	0	0	2	0	0
COC(=O)c1cnn2c(C(F)(F)F)cc(-c3ccc(F)cc3)nc12	0	0	0	3.3	-	0
COc1cc(C(=O)N2CCN(Cc3ccccc3C(F)(F)F)CC2)cc(OC)c1OC	0	45	0	0	0	0
CCc1ccc2[nH]c(=O)c(CN(CCN3CCCC3)C(=O)NC3CCCCC3)cc2c1	0	0	0	0	0	0
SMILES	Abs 340nm	MK inhibit	Spn PMK inh	Autofluor 339	DPM-DC inhibit	NADH coupling
CN1CCc2c(sc3c2c(=O)n(-c2ccccc2)c2nnc(SCc4ccccc4)n32)C1	0	0	0	0	0	0
Nc1c(C(=O)NC2CC2)c2nc3ccccc3nc2n1-c1ccc2c(c1)OCO2	0	0	0	3.2	-	0
O=C(Nc1ccon1)c1cnc2sccn2c1=O	0	0	0	3.2	0	0
CC1(C)CC(=O)C(C=NCC2CCN(C(=O)Nc3ccccc3)CC2)=C(O)C1	0	0	0	0	0	0
Cc1cc(C(=O)OCC(=O)NCCc2ccccc2)c(C)o1	0	0	0	0	0	0
OCCSc1c(F)c(SCCO)c(SCCO)c(F)c1SCCO	0	0	0	0	0	0
COc1ccc(-c2cc(C(F)(F)F)nc(SCCC(=O)Nc3cc(C)on3)n2)cc1	0	0	0	0	+	0
O=C(Cn1nc(Cl)nc1Cl)c1cc2ccccc2oc1=O	0	0	0	2.2	0	0
COc1cc(OC)cc(-c2cc3nc4c(c(N5CCN(c6cnccn6)CC5)n3n2)CCCC4)c1	0	0	0	2.8	0	0
C=CCn1c(SCC(=O)c2ccc(NS(=O)(=O)c3ccccc3)cc2)nnc1-c1cccs1	0	0	0	0	0	0
CCOC(=O)c1nn(-c2ccc3c(c2)OCO3)cc1O	0	0	0	2.1	-	0
Cn1c(=O)c2c(-c3ccccc3)n(C3CCCCC3)cc2n(C)c1=O	0	0	31	0	0	0
CCOC(=O)c1cnc2c(C(=O)OC)cccc2c1NCc1ccco1	0	0	0	3.4	-	0
CON(C)c1nc(OCCNC(=O)COc2ccc(Cl)cc2C)nc(N(C)C)n1	0	0	0	0	0	0
COc1ccccc1Oc1coc2cc(O)ccc2c1=O	0	0	0	4.8	-	0
COCc1c(C)cc(C)c(/C=N/O)c1C	0	0	0	0	0	0
C=CCOC(=O)C1=C(C)Nc2nc3ccccc3n2C1c1ccncc1 (stereo not drawn)	0	0	0	0	0	0
Cc1cc(C(c2nnnn2Cc2ccccc2)N2CCOCC2)c(C)n1-c1ccc2c(c1)OCO2 (stereo not drawn)	0	0	0	0	0	0
Cc1cccc(-n2cnc3c(c2=O)c2nc4ccccc4nc2n3Cc2ccco2)c1	0	0	0	3.2	0	0
Cc1ccc2c(c1)c1ncnc(N3CCC4(CC3)OCCO4)c1n2C	0	0	0	3.7	-	0
CCOc1ccc2cc(C#N)c(SCC(=O)N3CCOCC3)nc2c1	0	0	0	2.7	-	0
Cc1cc(N2CCOCC2)nc2cc(O)ccc12	0	0	0	2.2	-	0
COc1cc2c(cc1OC)C(c1ccc3c(c1)OCO3)C1=C(CC(C)(C)CC1=O)N2 (stereo not drawn)	0	0	0	4.9	-	0
C=CCN(CC=C)S(=O)(=O)c1ccc2nsnc2c1	0	0	0	0	0	0
CSc1ccccc1NS(=O)(=O)c1ccccc1	0	0	0	0	0	0
SMILES	Abs 340nm	MK inhibit	Spn PMK inh	Autofluor 339	DPM-DC inhibit	NADH coupling
COC(=O)c1cc2c(=O)n3ccccc3nc2n(C(C)C)c1=N	0	0	0	3.9	-	0
Cc1ccc2[nH]c(-c3cccc(N)c3)cc2c1	0	0	0	3.82	-	0
CCOC(=O)Nc1sc2c(c1C(=O)OCC)CCC2	0	0	0	0	0	0
Cc1nnc(C)c2c(C)n(C(C)c3ccccc3)c(C)c12 (stereo not drawn)	0	0	0	2.1	0	0
O=S(=O)(CCOc1ccccc1)c1nc2ccccc2[nH]1	0	0	0	0	0	0
CCCCc1nc(N2CCOCC2)c(C#N)c2c1CCCC2	0	0	0	0	0	0
COCCCNC(=O)CSC1=Nc2ccccc2C2=NC(CC(=O)NCc3ccccc3)C(=O)N12 (stereo not drawn)	0	0	0	3.44	0	0
CN(C)c1cc(NC(=O)CN2CCOCC2)c2ccccc2n1	0	0	0	0	-	0
COc1ccc(-c2ccc(-c3noc(-c4ccco4)n3)c(OC)n2)cc1	0	0	0	3.7	-	0

Screening data from PubChem.
